High-throughput results (PubChem)
ELG1 DNA repair = blocks ELG1-dependent DNA repair in HEK293T cells; HEK293T ELG1-luciferase reporter, luminescence, 16 h; DNA damage induced by 5-fluorouridine; Potency, µM (top dose mostly 46.1 µM), inactives show at the highest dose activity change, negative = inhibition, hits mostly inhibitors; hit rate 2.3% among 330,000; also: % is scaled to controls: 0 for no effect and ±100 for the full control effect; nearly all actives have a fitted effect of over 55% in size
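HEK293T cells expressing luciferase-tagged ELG1 (2,000/well) received 5-Fluorouridine plus compound or DMSO for 16 hr at 37 °C. Luciferase was read by ONE-Glo luminescence after 30 min at room temperature.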
NPC1 prom act = activators of NPC1 promoter. Huh7 NPC1 promoter luciferase reporter, 24 h. Potency, µM (top dose mostly 9.22 µM), for inactives: at the top dose activation, hits mostly activators. hit rate 2.4% among 320,000; also: % of control where 0% means no effect; nearly all actives have a fitted effect of over 60% in size
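In 1536-well qHTS, Huh7 cells harboring an NPC1 promoter–luciferase construct received compound for 24 h; activation was quantified by luminescence following luciferase reagent addition.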
FLuc modulator = firefly luciferase modulation, counter-screen for miR-21 project; purified FLuc, Km substrates, luminescence inhibition; Potency, µM (highest dose often 57.5 µM), for the others: top-dose activity change, negative = inhibition, hits mostly inhibitors; AID 588342; P08659; hit rate 6.9% among 360,000;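 also: plate controls were vehicle for no effect and reference inhibitor for full effect; nearly all actives have a fitted effect of over 55% in size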
Target sequence (P08659 whole entry, looked up): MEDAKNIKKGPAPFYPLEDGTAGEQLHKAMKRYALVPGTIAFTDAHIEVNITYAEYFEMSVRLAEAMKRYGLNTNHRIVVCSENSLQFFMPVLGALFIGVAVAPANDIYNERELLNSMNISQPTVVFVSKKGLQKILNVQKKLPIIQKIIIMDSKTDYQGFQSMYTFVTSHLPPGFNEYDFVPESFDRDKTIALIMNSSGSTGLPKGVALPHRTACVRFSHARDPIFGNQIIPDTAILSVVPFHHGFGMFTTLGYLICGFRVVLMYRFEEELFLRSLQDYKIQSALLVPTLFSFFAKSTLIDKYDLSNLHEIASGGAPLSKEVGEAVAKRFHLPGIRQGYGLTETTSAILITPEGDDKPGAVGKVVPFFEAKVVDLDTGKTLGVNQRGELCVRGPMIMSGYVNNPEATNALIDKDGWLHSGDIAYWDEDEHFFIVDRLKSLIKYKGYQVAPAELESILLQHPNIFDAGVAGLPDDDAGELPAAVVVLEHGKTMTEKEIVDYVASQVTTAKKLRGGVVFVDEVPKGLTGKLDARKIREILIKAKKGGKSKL
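Biochemical qHTS of compounds, final roughly 60 µM downward over six points, against 10 nM purified firefly luciferase using Km concentrations of substrates (10 uM D-luciferin, 10 uM ATP) in Tris acetate pH 7.5 buffer; luminescence output.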
Rab9 promoter act = activates the Rab9 promoter. AID 485297. Huh7 Rab9 promoter-luciferase reporter, luminescence, 24 h. hit rate 2.8% among 320,000. Potency, µM (highest dose often 9.22 µM), inactives show at the top dose activation, negative = inhibition, hits mostly activators; also: % of control where 0% means no effect; nearly all actives have a fitted effect of over 60% in size
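Measured in stably transfected Huh7 cells bearing a Rab9 promoter–luciferase construct: 24 h compound treatment at 37 °C, followed by luminescence detection.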
SMN2 splice up = enhancers of SMN2 splice variant expression; HEK293 SMN2-luciferase splicing reporter, luminescence, 30-36 h; Potency, µM (highest dose often 46.1 µM), without a hit: top-dose activity change, positive = activation, actives largely listed as activators; hit rate 2.8% among 210,000; also: % of control where 0% means no effect; nearly all actives have a fitted effect of over 55% in size
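HEK293 cells carry an SMN2 […]–luciferase reporter in which exon 7 inclusion puts luciferase in frame. Cells were plated 10-12 h before compound addition, then incubated 30-36 h at 37C. ONE-Glo luminescence was read; sodium butyrate at 4.5 mM final served as control.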
ELG1 genotoxic = inducers of genotoxicity in HEK293T ELG1-luciferase cells; HEK293T ELG1-luciferase reporter, luminescence, 16 h; Potency, µM (doses to about 46 µM), for inactives: at the top dose activity change, positive = activation, usual class: activators; hit rate 1.3% among 330,000; also: % of control where 0% means no effect; nearly all actives have a fitted effect of over 60% in size
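Luminescence read-out: rising ELG1-luciferase signal, reflecting elevated ELG1 protein under genetic stress, flags genotoxic compounds. Cells were treated for 16 hr at 37 °C before ONE-Glo detection.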
* marks the source's active call; other numbers are inactive results; [ ] = another dose, or the depositor's remark. Hits are enriched below; roughly 9.3% of the tested compounds scored in any of these assays. Calls follow the shape of the dose curve; as a rule, active = well fitted curve in the direction sought with a large enough effect; inconclusive = small, poorly fitted or top-dose-only effect, or another doubt; inactive = no such curve, though single readings can be large; an effect the other way counts as inactive or inconclusive. Potency is read from the fitted curve at half-maximal effect.

O=C(Nc1ccc2ncccc2c1)c1cccc(Br)c1 was read as ELG1 DNA repair inconclusive, NPC1 prom act inconclusive, FLuc modulator 11µM*, Rab9 promoter act 2.5µM* and ELG1 genotoxic inconclusive.
For Cc1ccc(C(=O)O)cc1NC(=S)NC(=O)c1ccc(COc2ccccc2)cc1 the results were ELG1 DNA repair 22%, NPC1 prom act 2%, FLuc modulator 12µM*, Rab9 promoter act 7% and ELG1 genotoxic 1%.
Cc1sc2nc3n(c(=O)c2c1C)CCCCC3 was read as ELG1 DNA repair inconclusive, NPC1 prom act -5%, FLuc modulator -5%, Rab9 promoter act 1%, SMN2 splice up 18% and ELG1 genotoxic 0%.
`CC(=O)Nc1ccc(C(=O)N/C(=C/c2ccccc2)C(=O)NCc2ccco2)cc1` gave ELG1 DNA repair 11%, NPC1 prom act -1%, FLuc modulator 1%, Rab9 promoter act -1% and ELG1 genotoxic 2%.
`Cc1onc(C(=O)Nc2sc3c(c2C(N)=O)CCCC3)c1[N+](=O)[O-]` gave ELG1 DNA repair 0%, NPC1 prom act -5%, FLuc modulator inconclusive, Rab9 promoter act 5% and ELG1 genotoxic 8%.
`O=C(Nc1ccc2c(c1)OCO2)c1cc(-c2cccnc2)nc2ccccc12` gave ELG1 DNA repair -11%, NPC1 prom act 12%, FLuc modulator inconclusive, Rab9 promoter act 21%, SMN2 splice up -5% and ELG1 genotoxic -5%.
CCCCc1nc2cc(C(=O)N3CCN(c4nc(C)cnc4C)CC3)ccc2o1 was read as ELG1 DNA repair inconclusive, NPC1 prom act inconclusive, FLuc modulator 15µM*, Rab9 promoter act inconclusive and ELG1 genotoxic 4%.
Screening C(=N/n1c2ccccc2c2ccccc21)/c1ccco1 returned ELG1 DNA repair 14%, NPC1 prom act -5%, FLuc modulator 0%, Rab9 promoter act -2%, SMN2 splice up inconclusive and ELG1 genotoxic -9%.
Screening O=C(N/N=C/c1ccncc1)c1cc2c(ccc3ccccc32)o1 returned ELG1 DNA repair -4%, NPC1 prom act 0%, FLuc modulator inconclusive, Rab9 promoter act 4%, SMN2 splice up -10% and ELG1 genotoxic 3%.
For Cc1ccc2nc(NC(=O)C3CC3C)sc2c1 (stereo unspecified) the results were ELG1 DNA repair inconclusive, NPC1 prom act 1.1µM*, FLuc modulator 5.4µM*, Rab9 promoter act inconclusive and ELG1 genotoxic 13%.
CC(=O)c1ccc(OCc2cc(C(=O)N3CCCCC3c3cccnc3)no2)cc1 (stereo unspecified) was read as ELG1 DNA repair inconclusive, NPC1 prom act inconclusive, FLuc modulator 27µM*, Rab9 promoter act inconclusive and ELG1 genotoxic inconclusive.
For CCOc1ccc2nc(N3CCC(C(=O)Nc4ccccc4CC)CC3)sc2c1 the results were FLuc modulator -12% and SMN2 splice up 22%.
COc1ccc(-c2cc(C(=O)OCC(=O)NC(C)C)c3ccccc3n2)cc1 was read as ELG1 DNA repair inconclusive, NPC1 prom act 13%, FLuc modulator 6.7µM*, Rab9 promoter act 20%, SMN2 splice up 2% and ELG1 genotoxic 5%.
`O=[N+]([O-])c1cccc(Cl)c1` gave SMN2 splice up -2%.
Screening CCC1C/C(=C\c2cccnc2)C(=O)/C(=C/c2cccnc2)C1 (stereo unspecified) returned ELG1 DNA repair 2.6µM*, NPC1 prom act -12%, FLuc modulator 2%, Rab9 promoter act -42%, SMN2 splice up -85% and ELG1 genotoxic -15%.
Screening O=c1oc2ccccc2n1CCCOc1ccccc1Cl returned FLuc modulator 12µM* and SMN2 splice up 20µM*.
`Cc1ccc(C(=O)Oc2cc(C)n(C)c(=O)c2)cc1` gave ELG1 DNA repair inconclusive, NPC1 prom act -7%, FLuc modulator 15µM*, Rab9 promoter act -3%, SMN2 splice up -15% and ELG1 genotoxic -2%.
For Cc1nc(NC(=O)c2ccccc2)sc1-c1csc(N)n1 the results were ELG1 DNA repair 17%, NPC1 prom act inconclusive, FLuc modulator 9.5µM*, Rab9 promoter act 29%, SMN2 splice up -41% and ELG1 genotoxic 0%.
For Cc1cccc(NC(=O)c2cn(-c3ccccc3)nc2-c2ccccc2)c1 the results were ELG1 DNA repair -25%, NPC1 prom act -2%, FLuc modulator 13µM*, Rab9 promoter act -1%, SMN2 splice up 8% and ELG1 genotoxic 1%.
NS(=O)(=O)c1ccc(NC(=O)c2ccc(OCC3CCCO3)cc2)cc1 (stereo unspecified) was read as ELG1 DNA repair -19% and ELG1 genotoxic -3%.
Screening NC(=NCc1ccccc1)NC(=O)c1nc(Cl)c(N)nc1N returned NPC1 prom act inconclusive, Rab9 promoter act 7%[46.1 µM] and SMN2 splice up -6%.
`COc1ccc(C)cc1S(=O)(=O)N1CCC(C(=O)NCCC2=CCCCC2)CC1` gave ELG1 DNA repair 11%, NPC1 prom act -3%, FLuc modulator 0%, Rab9 promoter act -2%, SMN2 splice up 3% and ELG1 genotoxic -4%.
For COc1ccc(-n2sc3c(c2=S)-c2cc(OC)ccc2NC3(C)C)cc1 the results were ELG1 DNA repair -2%, NPC1 prom act -3%, FLuc modulator 5%, Rab9 promoter act 1%, SMN2 splice up -37% and ELG1 genotoxic -8%.
Screening COc1cccc(-c2csc(NC(C)=O)n2)c1 returned ELG1 DNA repair inconclusive, NPC1 prom act 4µM*, FLuc modulator 15µM*, Rab9 promoter act 4µM*, SMN2 splice up 28µM* and ELG1 genotoxic 10µM*.
For CN(C)c1ccc(/C=C2\SC(=S)N(Nc3ncc(C(F)(F)F)cc3Cl)C2=O)cc1 the results were ELG1 DNA repair 16%, NPC1 prom act 5%, FLuc modulator 9.5µM*, Rab9 promoter act -2%, SMN2 splice up 7% and ELG1 genotoxic 0%.
`COc1cc(N)c(Cc2nccc3cc(OC)c(OC)cc23)cc1OC` gave ELG1 DNA repair inconclusive, NPC1 prom act -13%, FLuc modulator 2%, Rab9 promoter act -16%, SMN2 splice up -43% and ELG1 genotoxic 5%.
Screening COC(=O)c1cc(C(=O)N2CCN(c3ccccc3OC)CC2)cc([N+](=O)[O-])c1 returned ELG1 DNA repair 3%, NPC1 prom act -5%, FLuc modulator 21µM*, Rab9 promoter act -12% and ELG1 genotoxic 0%.
